Most compounds without a hit are left out; they make up all but 12% or so of the library.
SARS PLP yeast: qHTS of Yeast-based Assay for SARS-CoV PLP; S. cerevisiae expressing SARS-CoV PLpro, growth rescue; Potency, µM (series often up to 32.9 µM), without a hit: at the top dose activity, positive = growth rescue, most hits filed as activators; 0.19% of 330,000 active; AID 485353, 2010; calls by dose curve; note: 0% is about no effect; nearly all actives have a fitted effect of over 55% in size
Pf growth 48h: Primary qHTS for delayed death inhibitors of the malarial parasite plastid, 48 hour incubation. P. falciparum luciferase growth in erythrocytes, 48 h. 5.9% of 310,000 active. Potency, µM (doses to about 28.7 µM), without a hit: top-dose activity change, negative = inhibition, usual class: inhibitors; note: % is set by controls: 0 for no effect and ±100 for the full control effect
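Compounds are pin-transferred into medium, infected erythrocytes (2% hematocrit, 0.1% parasitemia final) are added, and plates sit one parasite generation at 37 C in 5% CO2. Detection reagent is then added and luminescence measured.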
Sm TGR block: qHTS Assay for the Inhibitors of Schistosoma Mansoni Peroxiredoxins; Schistosoma mansoni thioredoxin glutathione reductase (TGR), Q962Y6; purified TGR, DTNB reduction, TNB absorbance 405 nm; Potency, µM (top dose mostly 114 µM), for the others: at the top dose activity change, negative = inhibition, most hits filed as inhibitors; 3% of 360,000 active; note: % is set by controls: 0 for no effect and ±100 for the full control effect; nearly all actives have a fitted effect of over 60% in size
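TGR 20 nM + NADPH 100 uM (dispensed conc.), cpd preinc 15 min RT; start with NADPH (500 uM addition) then DTNB (15 mM addition). Kinetic TNB absorbance, 405 nm filter. Four-parameter Hill fit across titration.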
Pf growth 96h: Primary qHTS for delayed death inhibitors of the malarial parasite plastid, 96 hour incubation. P. falciparum luciferase reporter growth, 96 h. Potency, µM (titrated, usually from 28.7 µM), inactives show at the highest dose activity change, negative = inhibition, hits mostly inhibitors. 6.9% of 320,000 active. AID 504834, 2011; note: % is set by controls: 0 for no effect and ±100 for the full control effect
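P. falciparum expressing integrated firefly luciferase, in erythrocytes at 2% hematocrit, 0.05% parasitemia, incubated with compounds 96 h at 37 C, 5% CO2. Growth inhibition read as loss of luminescence; two-generation exposure targets delayed-death apicoplast inhibitors.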
Starred values were filed as active, the others as inactive; ? = inconclusive; · = no result shown; [ ] = remark or other dose. Unless noted, calls come from the whole dose curve; as a rule, active = well fitted curve in the direction sought with a large enough effect; inconclusive = small, poorly fitted or top-dose-only effect, or another doubt; inactive = no such curve, though single readings can be large; an effect the other way counts as inactive or inconclusive. Potency is the fitted concentration of half-maximal effect.

SMILES | SARS PLP yeast | Pf growth 48h | Sm TGR block | Pf growth 96h
C=CCC(=O)NC1CC(C)(C)Cc2c1cnn2-c1ccc(C)cc1 (stereo unspecified) | 0% | -7% | -1% | ?
CC(C)(C)c1ccc(CN(Cc2ccccc2)C(c2ccccn2)c2nnnn2C(C)(C)C)cc1 (stereo unspecified) | -4% | 1.7µM* | 12% | ·
COc1cc2cc(CCOC(=O)c3ccc(C#N)cc3)oc(=O)c2cc1OC | -3% | 6% | ? | ?
Cc1ccc(N(CC(=O)N2CCOCC2)S(=O)(=O)c2ccccc2)cc1 | -5% | 33% | 16% | ·
O=C(NCc1cc([N+](=O)[O-])ccc1O)c1cccnc1Sc1ccccc1 | -1% | ? | -13% | 12µM*
Cc1ccc(-c2c(C(=O)Nc3ccc(F)c(F)c3)oc(=O)c3ccccc23)cc1 | · | · | 2% | ·
CCOC(=O)c1cccc(NC(=O)N2CCC(CN3CCCCCC3)CC2)c1 | · | · | -29% | ·
CCOc1ccc(Cn2nnc3c(=O)[nH]c(C4CCN(C(=O)c5ccccc5)CC4)nc32)cc1 | · | · | 0% | ·
COc1ccc(C2CC(c3cccs3)=NN2C(=O)c2ccc(Br)o2)cc1 (stereo unspecified) | 2% | 1.7µM* | -9% | ?
Cc1ccccc1Nc1nc(N)nc(COC(=O)c2cccc(S(=O)(=O)NCc3ccccc3)c2)n1 | -15% | ? | -9% | 13µM*
O=C(Nc1cccc(S(=O)(=O)N2CCCC2)c1)c1cc(=O)[nH]c2ccccc12 | 3% | ? | 2% | -10%
COc1ccc(CCNC(=O)Cn2c(=O)n(-c3ccc(OC)c(OC)c3)c(=O)c3ccccc32)cc1OC | · | · | -1% | ·
O=C(c1ccccc1)c1ccccc1NC(=O)c1ccccc1C(=O)O | · | · | 2% | ·
C=CCNC(=O)/C(C#N)=C\c1cc(Cl)c(O)c(OCC)c1 | 1% | -4% | 40µM* | ?
COc1ccc(C(=O)NCCNc2nc3ccc(C)cc3cc2C#N)cc1 | 8% | ? | 2% | 9.3µM*
CCCN(CC(=O)Nc1ccccc1C)C(=O)C1CC(=O)N(c2cccc(C)c2C)C1 (stereo unspecified) | -1% | 5% | 6% | 11%
Cc1ccc(CSC2=Nc3sccc3C3=NC(=O)CN23)cc1 | 6% | 12µM* | 0% | ?
CC(C)(C)OC(=O)CC1(C#N)c2ccccc2C(Br)=CN1C(=O)c1ccccc1 (stereo unspecified) | 3% | 12µM* | 1% | 12µM*
CCn1c(CCNC(=O)c2ccc(Cl)c(Cl)c2)nnc1SCCOc1ccc(OC)cc1 | 2% | ? | 9% | 10µM*
COc1ccc(-c2nn3c(=O)cc(CN4CCN(C(=O)Nc5ccc(C)c(Cl)c5)CC4)nc3s2)cc1 | · | · | 0% | ·
COc1ccccc1S(=O)Cc1ccc(C(=O)NC2CCCC2)o1 (stereo unspecified) | -3% | · | -7% | ?
CC(=O)N(c1ccc(Cl)cc1)c1nc(C)cc(C)c1C#N | 1% | -3% | 17% | 7.4µM*
COc1cccc(C(=O)Nc2cc(OC)ccc2NC(=O)c2ccco2)c1 | 1% | -17% | 4% | ?
COc1ccc(NC(=O)c2ccc(NC3=NC4CS(=O)(=O)CC4S3)cc2)cc1 (stereo unspecified) | 4% | 10% | -4% | 10µM*
O=C(NC(=S)Nc1cccc2c(O)cccc12)c1ccco1 | -5% | ? | 25µM* | ?
SMILES | SARS PLP yeast | Pf growth 48h | Sm TGR block | Pf growth 96h
O=C(OCc1ccco1)c1ccc(S(=O)(=O)N2CCCCC2)cc1 | 1% | 4% | 7.1µM* | ?
CCOC(=O)N1CCC2(CC1)C(C#N)=C(N)Oc1c2c(C)nn1-c1cccc(Cl)c1 | -7% | 9.3µM* | 1.1µM* | 23%
N#Cc1cc(C(=O)c2cc(F)ccc2O)cn(Cc2ccccc2)c1=O | -1% | ? | 1% | ?
CCN(C(=O)c1cn(CC)c(=O)c2cc(OC)c(OC)cc12)c1ccccc1F | · | · | -1% | ·
CN1/C(=C\C=[N+](C)c2ccccc2)C(C)(C)c2ccccc21 | -1% | 0.41µM* | -3% | 2.1µM*
CC(C)c1ccc(NC(=O)c2ccc(F)c(S(=O)(=O)N3CCc4ccccc4C3)c2)cc1 | · | · | 8% | ·
Cc1ccc2c(CN3CCN(S(=O)(=O)c4ccc5c(c4)OCCO5)CC3)cc(=O)oc2c1C | 1% | 9.3µM* | 0% | ?
COc1ccc(NC(=O)c2cc(Br)ccc2Cl)c([N+](=O)[O-])c1 | 0% | -7%[5.75 µM] | 0% | 1%
Cc1cc(/C=C2/NC(=O)NC2=O)c(C)n1-c1ccc(N2CCOCC2)cc1 | 0% | -7%[5.75 µM] | ? | ?
Cc1ccc(OCC(=O)NCC(=O)OCc2cc(=O)n3nc(C(C)C)sc3n2)cc1 | · | · | -9% | ·
Cc1cc(C)c(S(=O)(=O)N(CC(=O)N2CCCC2)C2CCCCC2)c(C)c1 | · | ? | 3% | ·
CC(C)(C)OC(=O)N/N=C\c1ccc(OC(=O)c2cccs2)cc1 | 4% | 3% | -14% | 12µM*
CC[N+](C)(CC)CCCCOc1ccc2c(c1)C(=O)c1cc(OCCCC[N+](C)(CC)CC)ccc1-2 | 0% | ? | 5.6µM* | ?
COc1ccc(-c2sc(Nc3ccccc3)n[n+]2-c2ccc(F)cc2)c(C)c1C | 1% | ? | 2% | 10µM*
CC1CCCN(Cc2c(O)ccc3c4c(c(=O)oc23)CCCC4)C1 (stereo unspecified) | -1% | 1.3µM* | -2% | 1.5µM*
Cc1ccc(C)c(N2CCN(CCCNC(=O)c3ccc4nc(CCc5ccccc5)oc4c3)CC2)c1 | · | · | 0% | ·
C=CCc1c(C)c(C#N)c2nc3ccccc3n2c1N1CCCCC1 | -2% | ? | -13% | 1.9µM*
O=c1c2ccccc2nc(SCc2cccc(F)c2)n1-c1cccc(S(=O)(=O)N2CCCC2)c1 | -4% | ? | -11% | 6.6µM*
COCCCNC(=O)c1ccc(CS(=O)(=O)c2ccccc2OC)o1 | -1% | 6%[0.00184 µM] | 0% | -10%
Cn1c(O)c(N=NC(=O)c2cccc(S(=O)(=O)N3CCCCC3)c2)c2ccccc21 | -3% | 10µM* | -1% | 7.4µM*
Cc1nnc(SCC2=C(C(=O)O)N3C(=O)C(NC(=O)COc4ccccc4)C3SC2)s1 (stereo unspecified) | -5% | -9% | 7.9µM* | 6%
Cc1ccc2oc(C(=O)N3CCC(O)(c4ccccc4)CC3)c(C)c2c1 | -18% | ? | -3% | 10µM*
O=C(COc1ccc(Cl)cc1Br)N1CCN(c2ccccc2)CC1 | ? | -2% | -13% | 3.7µM*
C/C=C/c1cc(CN2CCN(c3ccccc3)CC2)c(O)c(OC)c1 | -3% | 1.3µM* | -27% | 1.7µM*
O=C1C2C3C=CC(C3=C(c3ccccc3)c3ccccc3)C2C(=O)N1CCO (stereo unspecified) | -2% | ? | 8% | ·
Nc1cc(N2CCNCC2)c([N+](=O)[O-])cc1Cl | -11% | -3% | -11% | 32%
CC(NS(=O)(=O)c1ccccc1)C(c1cccs1)N1CCN(c2ccccc2)CC1 (stereo unspecified) | 0% | ? | 1% | 8.3µM*
COc1ccc(C2C(C(=O)NCc3ccco3)c3ccccc3C(=O)N2C)cc1 (stereo unspecified) | 4% | 4% | 0% | ?
CC1=NN(c2ccccc2)C(=O)/C1=C/c1c(O)[nH]c(=O)[nH]c1=O | 0% | -9% | -23% | 14%
